This note sets out measurements from PubChem BioAssay (NCI).

SMILES strings stand for the structures. The panel holds about 83,000 compounds, 20% with a hit somewhere; the sample as a whole holds those more often.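 Step 1: grow cells in 96-well plates. Step 2: add test compound at a single concentration. Step 3: incubate 48 h. Step 4: record percent growth.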 Unmarked numbers belong to inactive results. The source made the active and inactive calls. How the source made its calls: active means growth percent below 10; inactive means the rest.

Among the test systems are HCT-15 colon; HT29 colon; SNB-75 CNS; SNB-19 CNS; U251 CNS; PC-3 prostate; SK-MEL-5 melanoma; UACC-62 melanoma; LOX IMVI melanoma; SK-MEL-28 melanoma; SK-MEL-2 melanoma; EKVX NSCLC; SN12C renal; UO-31 renal; TK-10 renal; ACHN renal; CAKI-1 renal; A498 renal; CCRF-CEM leukemia; MOLT-4 leukemia.
Common to all, as to assay: NCI-60 one-dose screen, 48 h (100 = growth as untreated, 0 = no growth, -100 = all killed)
Common to all, as to conditions: 10 µM unless noted

As to `CC1=C(Cl)C(=O)c2cc(C)ccc2C1=O`, the growth in the test with HCT-15 colon is 100%; in the test with HT29 colon, 103%; with SNB-75 CNS, 88.9%; in the test on SNB-19 CNS it was 106%; with U251 CNS it was 96.2%; in the test on PC-3 prostate, 89.6%. Further, the growth with SK-MEL-5 melanoma was 101%; in the test with UACC-62 melanoma, 96%; with LOX IMVI melanoma it was 100%; in the test on SK-MEL-28 melanoma, 94.9%; in the test on SK-MEL-2 melanoma it was 99.9%; in the test on EKVX NSCLC, 94.2%. Besides, the growth is 93.7% with SN12C renal; 73.3% in the test with UO-31 renal; 108% in the test with TK-10 renal; 96.9% with ACHN renal; 86.7% in the test on CAKI-1 renal; 97.2% in the test with A498 renal. In addition, the growth in the test on CCRF-CEM leukemia was 102%; in the test with MOLT-4 leukemia, 98.1%.

As for `Cc1ccc(-c2nc(SCC(=O)N3CCN(c4cc5c(cc4F)c(=O)c(C(=O)O)cn5C4CC4)CC3)nc(Cl)c2C#N)cc1`, the growth is 99.8% in the test on HCT-15 colon; 103% with HT29 colon; 103% in the test on SNB-75 CNS; 94.7% with SNB-19 CNS; 106% with U251 CNS; 99.5% in the test with PC-3 prostate. The growth in the test on SK-MEL-5 melanoma was 101%; with UACC-62 melanoma, 94.7%; with LOX IMVI melanoma, 97.2%; with SK-MEL-28 melanoma, 106%; with SK-MEL-2 melanoma, 97.8%; in the test on EKVX NSCLC it was 96.1%. Also, the growth in the test on SN12C renal was 96.3%; in the test on UO-31 renal it was 82.1%; with TK-10 renal, 104%; in the test with ACHN renal, 106%; in the test with CAKI-1 renal, 94.7%; in the test on A498 renal it was 103%. The growth in the test on CCRF-CEM leukemia was 106%; with MOLT-4 leukemia, 105%.

As to `Nc1nc2ccccc2c2c(=O)c3cc(Cl)ccc3sc12`, the growth in the test with HCT-15 colon was 96.8%; with HT29 colon, 102%; in the test on SNB-75 CNS, 91.2%; with SNB-19 CNS, 96.1%; in the test on U251 CNS it was 98.5%; in the test on PC-3 prostate, 90.7%. The growth is 96.5% in the test with SK-MEL-5 melanoma; 93.4% in the test with UACC-62 melanoma; 103% in the test with LOX IMVI melanoma; 109% in the test on SK-MEL-28 melanoma; 106% in the test on SK-MEL-2 melanoma; 91.4% in the test with EKVX NSCLC. The growth in the test with SN12C renal was 94.9%; in the test with UO-31 renal it was 86.6%; in the test with TK-10 renal it was 109%; in the test on ACHN renal, 99.8%; in the test with CAKI-1 renal it was 87.8%; with A498 renal, 107%. Moreover, the growth was 101% in the test on CCRF-CEM leukemia and 105% in the test with MOLT-4 leukemia.

For `O=C(Nc1ncc(Cc2ccccc2)s1)c1sc2ccccc2c1Cl`, the growth in the test with HCT-15 colon is 26.5%; in the test with HT29 colon, 12.3%; with SNB-75 CNS, -1.11% (active); with SNB-19 CNS, 52.6%; in the test on U251 CNS, 21.4%; with PC-3 prostate, 27%. For the same molecule, the growth is 3.74% (active) in the test with SK-MEL-5 melanoma; 12.1% in the test with UACC-62 melanoma; 46.9% with LOX IMVI melanoma; 59.4% with SK-MEL-28 melanoma; 20.8% with SK-MEL-2 melanoma; 30.2% in the test with EKVX NSCLC. In addition, the growth was 39% in the test on UO-31 renal; 38.8% in the test on TK-10 renal; 39.8% in the test on ACHN renal; 29.5% in the test on CAKI-1 renal; 15.1% in the test with A498 renal; 18.8% in the test with CCRF-CEM leukemia. Moreover, the growth in the test on MOLT-4 leukemia is 31.4%.

Take `COC(=O)/C=C1/SC(=Nc2ccc(F)cc2)N(CCc2c[nH]c3ccc(O)cc23)C1=O`: the growth in the test with HCT-15 colon was 23.6%; in the test on HT29 colon, 36.7%; in the test with SNB-75 CNS, 43.2%; with SNB-19 CNS, 46.6%; in the test with U251 CNS, 25.6%; in the test on PC-3 prostate it was 33.3%. Also, the growth with SK-MEL-5 melanoma is 44.9%; with UACC-62 melanoma it was 23.5%; in the test with LOX IMVI melanoma, -10.7% (active); in the test on SK-MEL-28 melanoma, 51.8%; with SK-MEL-2 melanoma it was -0.819% (active); in the test with EKVX NSCLC, 55.9%. For the same molecule, the growth in the test with SN12C renal was 42.5%; in the test on UO-31 renal, 46.4%; in the test with TK-10 renal, 84%; in the test on ACHN renal, 33.8%; in the test on CAKI-1 renal, 52.1%; in the test on A498 renal, 49.8%. For the same molecule, the growth is 3.69% (active) with CCRF-CEM leukemia and 0.14% (active) in the test with MOLT-4 leukemia.

As to `Cc1nc2sc(C(=O)Nc3cccc4ccccc34)c(N)c2cc1C(=O)c1ccccc1`, the growth in the test on HCT-15 colon is 14%; in the test with HT29 colon it was 14.7%; with SNB-75 CNS, 11.9%; in the test with SNB-19 CNS it was 26.9%; with U251 CNS, 22.8%; with PC-3 prostate, 21.3%. The growth in the test on SK-MEL-5 melanoma is 25%; with UACC-62 melanoma it was 33.4%; in the test with LOX IMVI melanoma it was 41.8%; in the test on SK-MEL-28 melanoma, 59.8%; with SK-MEL-2 melanoma it was 46.6%; with EKVX NSCLC, 46%. In addition, the growth in the test with SN12C renal was 36.6%; in the test with UO-31 renal, 43.5%; with TK-10 renal, 66.1%; in the test on ACHN renal, 41.6%; in the test with CAKI-1 renal, 36.5%; in the test with CCRF-CEM leukemia, 12%. Moreover, the growth with MOLT-4 leukemia was 21.4%.

For the molecule `CC(C)(Sc1cc(C(C)(C)C)c(O)c(C(C)(C)C)c1)Sc1cc(C(C)(C)C)c(OC(=O)CCC(=O)O)c(C(C)(C)C)c1`, the growth in the test with HCT-15 colon is 22%; in the test on HT29 colon, 24.2%; in the test on SNB-75 CNS, 94.2%; in the test with SNB-19 CNS, 47.4%; in the test with U251 CNS, 34.4%; in the test on PC-3 prostate, 35.5%. For the same molecule, the growth was 50.1% in the test with SK-MEL-5 melanoma; 6.79% (active) with UACC-62 melanoma; 56.1% in the test with LOX IMVI melanoma; 54.1% with SK-MEL-28 melanoma; 23.4% with SK-MEL-2 melanoma; 44.1% with EKVX NSCLC. The growth in the test on SN12C renal is 34.2%; in the test with UO-31 renal it was 33.2%; in the test on TK-10 renal, 60.5%; with ACHN renal, 44.5%; with CAKI-1 renal, 54.5%; with CCRF-CEM leukemia, 35.8%. Also, the growth in the test with MOLT-4 leukemia was 73.3%.
